The values that follow come from PubChem BioAssay (NCATS).

Results filed as inconclusive are left out. A number with no mark means an inactive call. Activity calls are given as the source filed them. The call rests on the fitted dose curve; in most records, active means well fitted inhibition curve with a large enough effect; inconclusive means small, poorly fitted or top-dose-only effect; inactive means flat fitted curve, though single readings scatter.
On the % scale 0 is the no-effect control and ±100 the full control effect; potency means the concentration at half of the fitted maximal effect.

The experiment deals with astro (control astrocytes). Put plainly: Drug repurposing screens with cells derived from glioblastoma tumor samples (AID 1345199). Further: nearly all actives have a fitted effect of over 40% in size. To be noted: viability, ATP luminescence, 48 h; series mostly up to 45.9 µM; activity, negative = cell killing: at the top concentration. The essentials:
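Four patient lines of CD133+ GBM neurospheres were screened at several concentrations; hits were retested in those lines plus three slower-growing GBM lines, using 48-hour treatment and ATP-based viability.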
On to `C[N+]1(C)[C@@H]2CC[C@H]1CC(OC(=O)c1c[nH]c3ccccc13)C2` (stereo not given in full), for which the “activity, negative = cell killing” value was -15.4%.
The same measure, in the same setting: to `CCNC1(c2cccs2)CCCCC1=O` (stereo not given) belongs -16.5% [at 21.2 µM]; to `CC(=O)O[C@H]1CC[C@H]2[C@@H]3CCC4=CC(=O)CCC4=C3C=C[C@]12C`, -18.6%.
Same read-out and setting: with `O=P(O)(O)C(Cl)(Cl)P(=O)(O)O` the figure was 4.38%.
The same measure, in the same setting: with `C=CCN=C=S` the figure was -9.1%.
As for `CC[N+](C)(CC)CCOC(=O)C(O)(c1ccccc1)c1ccccc1`, the “activity, negative = cell killing” value was -10.7%.
Still for that read-out and setting: with `C[N+]1(C)CCCCC1COC(=O)C(O)(c1ccccc1)c1ccccc1` (stereo not given) the figure was -20.7%; with `C[C@]12CCC(=O)C=C1C=C[C@@H]1[C@@H]2CC[C@@]2(C)[C@H]1CC[C@@]2(O)CCC(=O)O`, -11.8% [at 21.2 µM]; with `COCC(C)N(C(=O)CCl)c1c(C)csc1C` (stereo not given), -13.6%.
As for `O=c1[nH]cc(N(CCCl)CCCl)c(=O)[nH]1`, the “activity, negative = cell killing” value was -13.8%.
For the molecule `CC(Cc1ccccc1)NC=O` (stereo not given), the “activity, negative = cell killing” value was -22.2%.
Same read-out and setting: to `Clc1ccc(C(Cn2ccnc2)OCc2csc3c(Cl)cccc23)c(Cl)c1` (stereo not given) belongs -11.5% [at 21.2 µM]; to `c1csc(C2(N3CCCCC3)CCCCC2)c1`, -19.8%; to `ClC1=C(Cl)[C@]2(Cl)[C@@H]3[C@H]4C[C@H]([C@@H]5O[C@H]45)[C@@H]3[C@@]1(Cl)C2(Cl)Cl`, -4.04%.
Same read-out and setting: with `O=C(O)C(Cl)(Cl)Cl` the figure was -19.3%; with `O=C(CCl)c1ccc(Oc2ccc(C(=O)CCl)cc2)cc1`, -9.89%; with `C[C@H]1CCC[C@H](O)CCCCCc2cc(O)cc(O)c2C(=O)O1`, -9.99%.
Still for that read-out and setting: with `O=C1CN(O)C(c2ccccc2)=c2cc(Cl)ccc2=N1` the figure was -9.1%; with `CCCCCCCCOC(=O)c1ccccc1C(=O)OCCCCCCCC`, -10.2%.
As for `S=C=S`, the “activity, negative = cell killing” value was -7.63%.
Consider `C=CCN(C1=NCCN1)c1c(Cl)cccc1Cl`, for which the “activity, negative = cell killing” value is -16.9%.
Same read-out and setting: to `OC[C@@H](O)[C@H]1O[C@@H]2O[C@H](C(Cl)(Cl)Cl)O[C@@H]2[C@H]1O` belongs -15.1%; to `O=C1OC2(c3cc(Br)c(O)cc3Oc3c2cc(Br)c(O)[c]3[Hg])c2ccccc21` (stereo not given), -29% [at 21.2 µM]; to `C=CCC1(C(C)CCC)C(=O)N=C(S)NC1=O` (stereo not given), -19.1%.
With `O=C1CCO1`, the “activity, negative = cell killing” value is -15.5%.
In the case of `CCC/C=C/C=C/C(=O)O[C@H]1/C(=C/C(=O)OC)C[C@H]2C[C@H]([C@@H](C)O)OC(=O)C[C@H](O)C[C@@H]3C[C@H](OC(C)=O)C(C)(C)[C@](O)(C[C@@H]4C/C(=C/C(=O)OC)C[C@H](/C=C/C(C)(C)[C@]1(O)O2)O4)O3`, the “activity, negative = cell killing” value is -28.3%.
Still for that read-out and setting: with `CCCCNCC(O)c1ccc(O)cc1` (stereo not given) the figure was -19.5%; with `CCC1(c2ccccc2)C(=O)NC(=O)N(C(=O)c2ccccc2)C1=O` (stereo not given), -12%.
Still for that read-out and setting: with `O=C(NC(=O)c1c(F)cccc1F)Nc1ccc(Cl)c(Oc2ncc(C(F)(F)F)cc2Cl)c1` the figure was -28.5%.
Regarding `O=[N+]([O-])c1cc(I)c(O)c(I)c1`, the Potency is 35.5 µM (active).
Consider `OC(c1ccccc1)(c1ccccc1)C1CN2CCC1CC2` (stereo not given), for which the “activity, negative = cell killing” value was -13.4%.
`CN1[C@@H]2CC[C@H]1CC(OC1c3ccccc3CCc3ccccc31)C2` (stereo not given in full): the “activity, negative = cell killing” value was -20.9% [at 21.2 µM].
Take `c1ccc(C2(N3CCCC3)CCCCC2)cc1`: the “activity, negative = cell killing” value was -8.55%.
On to `N#CN`, for which the “activity, negative = cell killing” value was -17.1%.
Still for that read-out and setting: with `C#CC(C)(O)CC` (stereo not given) the figure was -13.2%.
